From PubChem BioAssay (EPA / NIEHS)
Results filed as inconclusive are left out. Some structures have more than one record in an assay (separate samples or runs), and their calls can disagree. Activity calls are given as the source filed them. How the source made its calls, unless noted: active means hit-call score of the fitted dose curve at least 0.9, where 1 is the maximum; inactive means score below 0.9.

Key:
[1] = system: Sodium/Iodide Symporter (NIS), SLC5A5 (gene 6528); test: CPHEA_Stoker_NIS_Inhibition_RAIU: CPHEA's Radioactive Iodide Uptake (RAIU) Assay for Sodium/Iodide Symporter (NIS) Inhibition, Stoker and Laws Labs (AID 2283841; active means hit-call score of the fitted dose curve at least 0.9, where 1 is the maximum)
Outline: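 Iodide uptake through human NIS is measured in an engineered HEK293T line. Cells take up 125I (329pM final) for 2 hours at room temperature alongside chemicals at 0.001–100uM. Retained radioactivity is counted, and the signal is expressed against DMSO controls.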

[2] = read-out: Vascular cell adhesion molecule 1 (VCAM1), VCAM1 (gene 7412); test: BSK_BF4T_VCAM1: BioMAP Diversity Plus: BF4T Assay for Vascular cell adhesion molecule 1 (VCAM1) Biomarker Activity (AID 2284249); conditions: primary human bronchial epithelial cells with fibroblasts
Outline: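 Human bronchial epithelial cell and dermal fibroblast co-culture exposed 24 h. VCAM-1 measured by ELISA; parallel SRB total-protein staining for cytotoxicity. Fitted in positive direction relative to DMSO.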

[3] = read-out: Interleukin-8 (IL8), CXCL8 (gene 3576); test: BSK_BF4T_IL8: BioMAP Diversity Plus: BF4T Assay for Interleukin-8 (IL8) Biomarker Activity (AID 2284263); conditions: primary human bronchial epithelial cells with fibroblasts
Outline: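 Human bronchial epithelial cells with dermal fibroblasts co-culture; IL-8 measured by ELISA 24 hours after dosing, fitted vs DMSO. Cytotoxicity tracked in parallel cultures by SRB total-protein staining.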

[4] = read-out: Interleukin-8 (IL8), CXCL8 (gene 3576); test: BSK_IMphg_IL8: BioMAP Diversity Plus: IMphg Assay for Interleukin-8 (IL8) Biomarker Activity (AID 2284277); conditions: primary human endothelial cells with macrophages
Outline: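 Co-culture of human venular endothelial cells and macrophages exposed to chemicals for 24 h; IL-8 quantified by ELISA and compared against the DMSO baseline, with SRB total-protein staining in parallel cultures for cytotoxicity.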

[5] = read-out: Interleukin-1 alpha (IL1a), IL1A (gene 3552); test: BSK_IMphg_IL1a: BioMAP Diversity Plus: IMphg Assay for Interleukin-1 alpha (IL1a) Biomarker Activity (AID 2284290); conditions: primary human endothelial cells with macrophages
Outline: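 Human venular endothelial cells co-cultured with macrophages, IMphg system. IL-1α is measured by ELISA 24 h after dosing and fitted in the positive direction against DMSO. Cytotoxicity is assessed by SRB staining of parallel cultures.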

[6] = target: Estrogen-related receptor gamma (Homo sapiens) (UniProt P62508); test: ATG_ERRg_TRANS: Attagene TRANS-FACTORIAL HepG2 Assay for human Estrogen-Related Receptor gamma (ERRg) (AID 2282977; active means hit-call score of the fitted dose curve at least 0.9, where 1 is the maximum;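 further: hits increase reporter signal over DMSO so potencies reflect activators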); conditions: HepG2 Attagene TRANS reporter, ERRg transactivation
Outline: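 HepG2 cells transiently transfected with multiplexed GAL4-UAS reporter units driven by chimeric NR-Gal4 proteins; 24 h exposure. Reporter mRNA quantified by RT-PCR, fluorescent labelling, HpaI digestion and capillary electrophoresis; gain of signal vs DMSO.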

[7] = target: human Peripheral-type Benzodiazepine Receptor (PBR), TSPO (gene 706) (UniProt P30536); test: NVS_MP_hPBR: NovaScreen (NVS) Membrane Protein Assay for human Peripheral-type Benzodiazepine Receptor (PBR) (AID 2283331; active means hit-call score of the fitted dose curve at least 0.9, where 1 is the maximum;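 further: hits reduce radioligand binding relative to DMSO baseline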)
Outline: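 Scintillation counts of filter-bound radioligand served as read-out after 1 h chemical dosing of human colonic membrane preparations. Activity was scored as signal loss against DMSO; initial duplicates at 25 uM, confirmatory concentration series afterward.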

[8] = target: human Phosphodiesterase 10 (PDE10), PDE10A (gene 10846) (UniProt Q9Y233); test: NVS_ENZ_hPDE10: NovaScreen (NVS) Enzymatic Assay for human Phosphodiesterase 10 (PDE10) (AID 2283195; active means hit-call score of the fitted dose curve at least 0.9, where 1 is the maximum)
Outline: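 PDE10A, cell-free; 1 h incubation; fluorescence intensity + electrophoretic mobility shift separating substrate/product; DMSO = baseline; 25 uM duplicate primary, CRC up to 50 uM.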

[9] = target: Retinoic acid receptor alpha (Homo sapiens) (UniProt P10276); test: ATG_DR5_RAR_CIS: Attagene CIS-FACTORIAL HepG2 Assay for human Retinoic Acid Receptor Alpha (RARE), DR5 submotif (AID 2282934); conditions: HepG2 Attagene cis-factorial RARE DR5 reporter, mRNA; actives raise or lower the signal
Outline: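 HepG2, transient cis-reporter transfection, 24 h exposure. mRNA readout: RT-PCR, FAM label, HpaI cut, capillary electrophoresis. DMSO baseline, gain/loss fitting.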

[10] = CCTE_Deisenroth_AIME_384WELL_CTox_Active: Cytotoxicity Assessment (CTOX) in CCTE's 384-well Estrogen Receptor Transactivation Assay with AIME metabolic competence (metabolism positive), Deisenroth Lab (AID 2284037; active means hit-call score of the fitted dose curve at least 0.9, where 1 is the maximum;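 further: chemicals first conditioned 2 h by alginate-bound induced rat liver S9 before cells; activity means signal loss indicating cell death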)
Outline: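 Cytotoxicity in VM7Luc4E2 breast cells, 24 hour, measured as protease-substrate fluorescence loss, after 2-hour metabolic conditioning with induced rat hepatic S9 in alginate microspheres. Concentrations 0.002 - 200 uM, 10 points, bidirectional fitting.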

[11] = CCTE_Deisenroth_AIME_384WELL_CTox_Inactive: Cytotoxicity Assessment (CTOX) in CCTE's 384-well Estrogen Receptor Transactivation Assay without AIME metabolic competence (metabolism negative), Deisenroth Lab (AID 2284039; active means hit-call score of the fitted dose curve at least 0.9, where 1 is the maximum;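 further: cell viability via live-cell protease substrate cleaved to fluorescent probe; cells exposed 24 h to medium preincubated 2 h with alginate-water beads without S9; loss of fluorescence signal means loss of viability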)
Outline: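 Metabolism-negative arm: chemicals (10-point, 0.002 - 200 uM) preincubated 2 h with alginate-water lids, medium moved onto VM7Luc4E2 cells for 24 h. Fluorescent live-cell protease readout; bidirectional curve fit.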

[12] = UKN5_HCS_SBAD2_cell_viability: Viability Assessment in the University of Konstanz (UKN) Leist Lab Neurite Outgrowth Assay in human iPSC-derived immature Dorsal Root Ganglia Neurons (UKN5) (AID 2284056)
Outline: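 iPSC-derived immature peripheral neurons (SBAD2) seeded on Matrigel with CHIR99021, SU5402 and DAPT, dosed 1 h later for 24 h. Viability from Hoechst H-33342 and calcein-AM live staining, high-content imaging; bidirectional fit versus DMSO.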

[13] = UKN5_HCS_SBAD2_neurite_outgrowth: University of Konstanz (UKN) Leist Lab Neurite Outgrowth Assay in human iPSC-derived immature Dorsal Root Ganglia Neurons (UKN5) (AID 2284070); conditions: actives raise or lower the signal
Outline: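 SBAD2 iPSC-derived immature peripheral neurons on Matrigel, 100.000 cells/cm2, medium with CHIR99021 (1.5 uM), SU5402 (5 uM), DAPT (5 uM); compound added 1 h post-seeding for 24 h. Calcein-AM neurite area by high-content imaging; Hoechst H-33342 viability; bidirectional fit vs DMSO.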

[14] = UKN2_HCS_IMR90_neural_migration: University of Konstanz (UKN) Leist Lab Neural Crest Cell Migration Assay in human induced IMR90 Pluripotent Stem Cells (UKN2) (AID 2284204); conditions: actives raise or lower the signal
Outline: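 Migration of human IMR90-derived neural crest cells into a stopper-defined gap is imaged after 24 h chemical treatment. Activity is fitted bidirectionally relative to DMSO.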

[15] = UKN4_HCS_LUHMES_neurite_outgrowth: University of Konstanz (UKN) Leist Lab Neurite Outgrowth Assay in human LUHMES cells (UKN4) (AID 2284206); conditions: actives raise or lower the signal
Outline: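 Human LUHMES neuronal precursors, differentiated 2 days then replated without cAMP and GDNF, exposed to compounds for 24 h. Neurite area imaged by high-content microscopy after calcein-AM live staining; Hoechst H-33342 for viability; bidirectional fit versus DMSO.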

[16] = UKN4_HCS_LUHMES_cell_viability: Viability Assessment in the University of Konstanz (UKN) Leist Lab Neurite Outgrowth Assay in human LUHMES cells (UKN4) (AID 2284232)
Outline: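 LUHMES precursors differentiated 2 days, replated at 30000 cells/well without cAMP/GDNF, then compound-treated 24 h. Viability from Hoechst H-33342 and calcein-AM live staining (30 min) by high-content fluorescence imaging; bidirectional fit versus DMSO.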

[17] = UKN2_HCS_IMR90_cell_viability: Viability Assessment in the University of Konstanz (UKN) Leist Lab Neural Crest Cell Migration Assay in human induced IMR90 Pluripotent Stem Cells (UKN2) (AID 2284233);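 further: viability of neural crest cells differentiated from IMR90 iPSC measured by calcein-AM fluorescence imaging; cells exposed to compound for 24 h after a 24 h migration phase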
Outline: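 Human IMR90-derived neural crest cells were allowed to migrate for 24 h into a cell-free zone, then exposed to test chemicals for 24 h. Calcein-AM and Hoechst staining with high-content imaging gave viability, analysed against DMSO baseline.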

Sequence of Retinoic acid receptor alpha (Homo sapiens) (P10276 whole entry, looked up): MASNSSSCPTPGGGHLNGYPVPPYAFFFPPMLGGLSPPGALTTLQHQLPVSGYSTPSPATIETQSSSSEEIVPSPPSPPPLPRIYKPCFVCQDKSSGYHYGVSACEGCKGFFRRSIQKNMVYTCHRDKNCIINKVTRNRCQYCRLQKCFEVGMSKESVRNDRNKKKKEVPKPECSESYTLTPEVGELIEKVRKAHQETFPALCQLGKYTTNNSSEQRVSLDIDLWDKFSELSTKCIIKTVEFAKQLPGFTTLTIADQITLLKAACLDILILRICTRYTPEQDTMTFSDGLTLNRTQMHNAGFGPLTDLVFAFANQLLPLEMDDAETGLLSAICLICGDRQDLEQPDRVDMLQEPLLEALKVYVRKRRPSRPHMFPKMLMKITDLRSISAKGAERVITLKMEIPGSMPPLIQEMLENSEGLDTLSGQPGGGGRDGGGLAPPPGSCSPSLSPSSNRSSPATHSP
Sequence of Estrogen-related receptor gamma (Homo sapiens) (P62508 whole entry, looked up, the tested form may be a part): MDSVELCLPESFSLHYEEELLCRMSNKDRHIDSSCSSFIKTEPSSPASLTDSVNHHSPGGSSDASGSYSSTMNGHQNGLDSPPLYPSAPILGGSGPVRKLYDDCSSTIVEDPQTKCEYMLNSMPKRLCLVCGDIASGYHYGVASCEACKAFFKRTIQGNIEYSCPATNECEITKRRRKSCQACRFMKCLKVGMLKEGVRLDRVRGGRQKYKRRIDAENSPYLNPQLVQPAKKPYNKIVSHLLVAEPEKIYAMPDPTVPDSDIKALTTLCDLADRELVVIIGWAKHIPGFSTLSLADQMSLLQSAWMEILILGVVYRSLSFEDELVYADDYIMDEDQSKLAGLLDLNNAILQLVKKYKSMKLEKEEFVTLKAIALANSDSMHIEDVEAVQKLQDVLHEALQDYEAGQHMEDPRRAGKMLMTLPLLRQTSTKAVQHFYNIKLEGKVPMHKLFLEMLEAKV
Sequence of human Peripheral-type Benzodiazepine Receptor (PBR), TSPO (gene 706) (P30536 whole entry, looked up): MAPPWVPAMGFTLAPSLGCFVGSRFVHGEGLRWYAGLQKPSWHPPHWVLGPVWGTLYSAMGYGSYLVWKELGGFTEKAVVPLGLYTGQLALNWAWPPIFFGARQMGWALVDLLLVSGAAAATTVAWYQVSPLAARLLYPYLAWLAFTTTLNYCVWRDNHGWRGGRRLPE
Sequence of human Phosphodiesterase 10 (PDE10), PDE10A (gene 10846) (Q9Y233 whole entry, looked up): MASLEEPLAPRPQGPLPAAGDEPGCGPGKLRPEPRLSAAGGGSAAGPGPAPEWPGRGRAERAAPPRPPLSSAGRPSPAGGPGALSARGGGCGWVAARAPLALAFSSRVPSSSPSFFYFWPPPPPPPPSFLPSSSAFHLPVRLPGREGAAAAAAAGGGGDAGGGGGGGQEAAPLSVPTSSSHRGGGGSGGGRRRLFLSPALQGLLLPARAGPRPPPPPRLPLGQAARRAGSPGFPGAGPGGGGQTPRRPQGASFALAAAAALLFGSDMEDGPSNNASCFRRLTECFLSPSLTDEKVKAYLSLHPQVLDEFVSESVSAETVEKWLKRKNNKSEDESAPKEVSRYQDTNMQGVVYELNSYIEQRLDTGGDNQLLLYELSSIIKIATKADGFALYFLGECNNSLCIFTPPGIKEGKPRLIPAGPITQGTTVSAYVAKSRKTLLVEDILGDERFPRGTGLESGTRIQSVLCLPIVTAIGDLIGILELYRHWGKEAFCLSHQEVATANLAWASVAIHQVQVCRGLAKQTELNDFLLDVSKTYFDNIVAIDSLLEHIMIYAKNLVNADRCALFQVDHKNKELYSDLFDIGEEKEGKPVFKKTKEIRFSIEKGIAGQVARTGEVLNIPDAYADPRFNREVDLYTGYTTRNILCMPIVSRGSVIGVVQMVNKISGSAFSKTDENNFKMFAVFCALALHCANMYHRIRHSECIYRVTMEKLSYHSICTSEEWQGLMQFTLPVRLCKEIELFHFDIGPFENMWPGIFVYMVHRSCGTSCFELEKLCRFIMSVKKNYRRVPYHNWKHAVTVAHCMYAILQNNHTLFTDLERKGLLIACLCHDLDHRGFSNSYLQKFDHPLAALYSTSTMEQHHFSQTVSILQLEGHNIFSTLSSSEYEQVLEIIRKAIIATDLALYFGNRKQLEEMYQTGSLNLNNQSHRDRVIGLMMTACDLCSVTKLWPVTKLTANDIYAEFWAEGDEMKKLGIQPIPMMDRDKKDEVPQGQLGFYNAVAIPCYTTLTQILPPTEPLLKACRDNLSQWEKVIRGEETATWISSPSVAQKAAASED

OC(C(F)(F)F)(C(F)(F)F)C(O)(C(F)(F)F)C(F)(F)F
outcome [1]: inactive
AC50 [2]: 18.9 µM (active)
outcome [2]: inactive
AC50 [3]: 0.218 µM (active)
outcome [3]: inactive
AC50 [4]: 5.86 µM (active)
outcome [4]: inactive
AC50 [5]: 7.66 µM (active)
outcome [5]: inactive

O=S(=O)(O)c1cccc2ccccc12
outcome [6]: inactive

CC(=[OH+])/C=C(/C)[O-].CC(=[OH+])/C=C(/C)[O-].CC(=[OH+])/C=C(/C)[O-].[Al]
outcome [7]: inactive

COc1ccccc1OCC(O)CO (centres undefined)
AC50 [8]: 25 µM (active)

Oc1ccc(Oc2ccccc2)cc1
outcome [9]: inactive

O=C(O)Cc1c[nH]c2ccccc12
outcome [6]: inactive

CC[N+](CC)(CC(=O)Nc1c(C)cccc1C)Cc1ccccc1 (tested in a mixture with another compound)
AC50 [7]: 4.38 µM (active)
outcome [10]: inactive
outcome [11]: inactive

C=C(C)C(=O)OCC1CCCO1 (centres undefined)
outcome [9]: inactive

CNCCC(Oc1ccc(C(F)(F)F)cc1)c1ccccc1 (centres undefined)
AC50 [12]: 18.8 µM (active)
AC50 [13]: 12.7 µM (active)
AC50 [14]: 15 µM (active)
AC50 [15]: 7.3 µM (active)
AC50 [16]: 18.6 µM (active)
AC50 [17]: 24.8 µM (active)
